High-throughput results deposited in PubChem BioAssay by Broad Institute.
NSD2 inh: inhibitors of human histone methyltransferase NSD2; O96028; NSD2 peptide methylation, AlphaScreen, 120 min; inhibition, % at 12.5 µM; 310,000 compounds, 0.54% hits; AID 743445; in the data active = inhibition above about 50%
Target sequence (O96028 whole entry, looked up): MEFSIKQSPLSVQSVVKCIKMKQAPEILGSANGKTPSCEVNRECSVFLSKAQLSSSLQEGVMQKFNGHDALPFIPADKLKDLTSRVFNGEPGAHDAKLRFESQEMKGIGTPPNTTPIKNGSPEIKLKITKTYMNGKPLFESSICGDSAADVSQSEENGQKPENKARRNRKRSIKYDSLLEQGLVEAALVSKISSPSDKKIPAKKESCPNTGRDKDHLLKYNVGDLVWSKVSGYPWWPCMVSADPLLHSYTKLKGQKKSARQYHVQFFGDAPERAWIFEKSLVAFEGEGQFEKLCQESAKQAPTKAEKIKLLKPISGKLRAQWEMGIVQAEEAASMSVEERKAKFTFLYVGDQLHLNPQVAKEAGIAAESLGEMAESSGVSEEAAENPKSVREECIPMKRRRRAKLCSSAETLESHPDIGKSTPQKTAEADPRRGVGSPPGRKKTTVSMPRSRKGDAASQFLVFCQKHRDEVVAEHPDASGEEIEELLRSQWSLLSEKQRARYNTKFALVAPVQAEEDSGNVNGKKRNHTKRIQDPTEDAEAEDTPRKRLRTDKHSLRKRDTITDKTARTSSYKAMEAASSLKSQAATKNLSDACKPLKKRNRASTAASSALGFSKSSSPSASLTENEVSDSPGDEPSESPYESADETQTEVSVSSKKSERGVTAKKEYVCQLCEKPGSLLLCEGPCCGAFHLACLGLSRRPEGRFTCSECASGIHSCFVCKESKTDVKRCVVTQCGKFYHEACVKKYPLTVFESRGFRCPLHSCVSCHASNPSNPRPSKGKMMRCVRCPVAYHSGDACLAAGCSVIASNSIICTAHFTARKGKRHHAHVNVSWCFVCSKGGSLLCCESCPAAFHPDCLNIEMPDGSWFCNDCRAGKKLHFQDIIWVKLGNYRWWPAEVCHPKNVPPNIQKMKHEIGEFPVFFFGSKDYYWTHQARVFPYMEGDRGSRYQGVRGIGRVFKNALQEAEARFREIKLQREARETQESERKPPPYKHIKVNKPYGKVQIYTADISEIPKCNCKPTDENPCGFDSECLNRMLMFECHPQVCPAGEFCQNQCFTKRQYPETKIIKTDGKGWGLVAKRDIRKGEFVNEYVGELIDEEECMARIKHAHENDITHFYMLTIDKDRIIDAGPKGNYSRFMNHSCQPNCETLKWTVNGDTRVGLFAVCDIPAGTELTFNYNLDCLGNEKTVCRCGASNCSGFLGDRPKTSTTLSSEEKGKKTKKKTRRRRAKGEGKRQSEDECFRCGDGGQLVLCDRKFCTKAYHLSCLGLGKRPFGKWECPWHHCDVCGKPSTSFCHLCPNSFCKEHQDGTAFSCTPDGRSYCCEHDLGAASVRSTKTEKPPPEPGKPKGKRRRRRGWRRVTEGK
Mot1-301 SUMO: SUMOylation pathway inhibition by Mot1-301 growth rescue; growth rescue, % at 18.8 µM; 320,000 compounds, 1% hits; AID 2716; S. cerevisiae Mot1-301 growth rescue, ATP luminescence, 38.5C; percent above DMSO median, 100 means doubled;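 active = every valid replicate shows activation above 250% relative to neutral control wells; inactive = the rest, any valid replicate at or below 250%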;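 note: OY570 slx delta 5 strain wells were the positive control but not used for scaling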
ALR inh: inhibitors of human sulfhydryl oxidase ALR | P55789 | purified ALR, DTT oxidation, H2O2 HRP-luminol luminescence | inhibition, % (no concentration beside the values) | 290,000 compounds, 3.8% hits;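 active = mean replicate inhibition above about 79%, with every replicate also reaching it, limit read from the data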
CASP6 VEID inh: inhibitors of human caspase-6; P55212; purified caspase-6, Z-VEID-R110 cleavage fluorescence; inhibition, % at 12.5 µM; 350,000 compounds, 0.53% hits; AID 686996;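 active = mean inhibition across replicates at least about 35%, with every replicate also reaching that limit, limit read from the data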;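 note: 0% = median of neutral control wells and 100% = no fluorescence left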
Glyco luc inh: blocks N-linked glycosylation in D54 reporter cells. D54 ERlucT glycosylation luciferase reporter, 24 h; percent of 100 nM tunicamycin response. reporter increase, % at 12.5 µM. 360,000 compounds, 0.23% hits;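 active = mean luciferase reporter signal, scaled so untreated is 0 and the glycosylation-blocking control 100, at or above a set limit in every replicate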;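 note: luciferase carries N-glycosylation sites so blocking glycosylation raises the light; 0% = median of neutral control wells and 100% = median of 100 nM tunicamycin wells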
CDK5 p35 inh: CDK5/p35 (human) kinase inhibition | 330,000 compounds, 0.01% hits | Q00535+Q15078 | inhibition, % at 10 µM | Recombinant CDK5/p35, ADP-Glo luminescence, 60 min;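 active = highest replicate inhibition of at least 50% and at least 75% of replicates reaching 50%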;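 note: plate controls were DMSO neutral control for no effect and GW8510 at 10 µM for full effect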
* = called active by the depositor; / = not tested or not shown. Shown are actives, neighbours in structure and some others; about 3.9% of the full set was active somewhere.

SMILES	NSD2 inh	Mot1-301 SUMO	ALR inh	CASP6 VEID inh	Glyco luc inh	CDK5 p35 inh
COC(=O)CSc1nc(SCc2ccc(C)cc2)nc2c1CCCC2	-2	-2	-10	/	1	-1
O=C(/C=C/c1ccco1)NC1CCCC1	-9	693*	29	17	0	0
O=C(C[C@@H]1CC[C@@H]2[C@H](COC[C@H](O)CN2Cc2cccc(-c3ccncc3)c2)O1)N1CCN(c2ccccc2)CC1	/	/	/	0	/	/
C(=C\c1ccc(C2[C@H]3CNC[C@@H]2N3Cc2ccccn2)cc1)/c1ccccc1 (some centres not stated)	/	/	/	50*	/	/
Cc1ccc(NC(=S)NNC(=O)Cn2nc([N+](=O)[O-])cc2C)cc1	1	-8	85*	0	2	1
COc1ccc(NC2CC(=O)N(c3ccccc3)C2=O)cc1 (configuration not stated)	0	-2	/	/	2	-1
NC(=S)NNc1cc(Cl)cc(Cl)c1	-4	11	97*	/	0	-1
Cc1onc(NC(=O)NC(=O)c2c(F)cccc2Cl)c1Br	-2	166	-4	76*	2	-2
CCCC#Cc1ccc2c(c1)O[C@@H](CN(C)Cc1ccncc1)[C@@H](C)CN([C@H](C)CO)S2(=O)=O	/	/	/	-2	/	/
c1csc(-c2ncc3ccccn23)c1	-1	-24	-22	/	0	2
COC(=O)[C@@H]1[C@@H](CO)[C@@H]2Cn3c(ccc(-c4ccccc4)c3=O)[C@@H]2N1Cc1ccccc1F	/	/	/	1	/	/
COc1cc(/C=N/NS(=O)(=O)c2ccc(C)cc2)ccc1OCc1ccc(C(=O)O)cc1	0	-3	22	/	-11	-1
O=C(CSc1nnc(C2CC2)n1-c1ccccc1)Nc1ccc(N2CCOCC2)cc1	4	3	98*	/	-1	1
O=C(O)CCc1c(C(=O)O)[nH]c2ccccc12	2	10	-6	/	1	0
Cc1ccc(C(=O)Nc2cccc(-c3cn4ccccc4n3)c2)cc1	-4	11	33	/	0	0
Cc1ccc(NC(=O)CSCC(=O)Nc2ccc(N3CCOCC3)cc2N2CCOCC2)cc1	0	/	/	3	2	0
Cc1oc(-c2cccs2)nc1CS(=O)CC(=O)NCCc1ccccc1 (configuration not stated)	/	-11	98*	0	-1	2
N/C(Cc1cccc2ccccc12)=N\OC(=O)c1ccccc1F	0	-14	-11	41*	-3	0
CCOC(=O)N1CCN(CC(O)c2ccc3cc[nH]c3c2)CC1 (configuration not stated)	/	23	-4	-2	0	0
CN1CCN(CCCNC(=O)c2ccc3c(c2)N(Cc2ccc(F)cc2)CCS3)CC1	20	166	99*	-44	-4	/
CC(=O)N1CCc2cc(S(=O)(=O)Nc3ccc(C)cc3C)ccc21	-7	-13	-17	-1	-2	1
Cc1ccc(S(=O)(=O)NCC[C@@H]2CC[C@H](NC(=O)C3CCOCC3)[C@@H](CO)O2)cc1	/	/	/	-6	/	/
Cc1ccc(C)c(NC(=O)C(c2ccccc2)N2CCN(CC(=O)N3CCOCC3)CC2)c1 (configuration not stated)	2	-4	-4	1	3	-1
COc1cc(/C=C2/SC(N)=NC2=O)ccc1Oc1ccc([N+](=O)[O-])cc1[N+](=O)[O-]	-1	3	-6	/	-1	2
C=CCn1c(C)cc(C2=NNC(=NC(C)(C)C)SC2)c1C	1	-19	99*	12	-22	-1
SMILES	NSD2 inh	Mot1-301 SUMO	ALR inh	CASP6 VEID inh	Glyco luc inh	CDK5 p35 inh
OC[C@H]1[C@H](c2ccc(-c3ccc(F)cc3)cc2)[C@H]2CN(Cc3cccnc3)CCCCN21	/	/	/	-1	/	/
Cc1c(N=Cc2ccc[nH]2)c(=O)n(-c2ccccc2)n1C	1	-15	97*	-1	0	0
O=C(O)CSc1nnc(-c2ccc(Cl)cc2)n1-c1ccccc1	-1	4	86*	-2	1	-1
CCCN1CN=C(Nc2nc3ccccc3o2)NC1	-2	-7	6	-5	0	1
CC(C(=O)N(C)C1CCS(=O)(=O)C1)N1C(=O)/C(=C/c2ccco2)SC1=S (configuration not stated)	26	-6	-67	45*	-1	/
O=C(c1cccc(Cl)c1)C1CCCN(Cc2ccc(N3CCNC3=O)cc2)C1 (configuration not stated)	3	5	96*	-3	0	-1
Cc1c(C(=O)NC2CC2)oc2ccccc12	/	107	-2	-1	-1	-3
O=C(NCC[C@H]1CC[C@H](NC(=O)c2ccccc2F)[C@H](CO)O1)c1ccc2c(c1)OCO2	/	/	/	0	/	/
C[C@@H]1CN([C@H](C)CO)S(=O)(=O)c2ccc(-c3ccccc3F)cc2O[C@@H]1CN(C)Cc1ccncc1	/	/	/	5	/	/
S=C(c1ccc(-c2ccc(Cl)cc2Cl)o1)N1CCCC1	1	1	96*	1	-2	/
CCC(=O)Nc1ccc2c(c1)C(=O)N(C)C[C@@H](OC)[C@H](C)CN(Cc1ccc(-c3ccccn3)cc1)[C@H](C)CO2	/	/	/	-3	/	/
OC[C@@H]1CC[C@@H]2O[C@H](CCc3ccc(-c4ccccc4)cc3)[C@H](n3cc(-c4ccccc4)nn3)C[C@@H]2O1	/	/	/	0	/	/
Cc1ccc(N2NC(=O)/C(=C/c3ccc(-c4ccc(Cl)c(C(=O)O)c4)o3)C2=O)cc1	20	11	99*	22	0	-3
COc1ccc(CN(C)C[C@@H]2OCCCC[C@H](C)Oc3ccc(NC(=O)c4ccncc4)cc3C(=O)N([C@H](C)CO)C[C@@H]2C)cc1	/	/	/	2	/	/
COc1cc2cc(C)c(SCC(=O)N3c4ccccc4Sc4ccccc43)nc2cc1OC	-1	/	/	/	/	/
COCCNC(=O)Nc1ccc2c(c1)N(C)C(=O)c1ccccc1S2	-1	17	96*	/	-1	-2
O=C(Nc1ccc(SC(F)F)cc1)C1CC(=O)N(Cc2ccccc2)C1 (configuration not stated)	-5	15	95*	3	-1	-2
O=C1CC(N2CCN(c3ccc(O)cc3)CC2)C(=O)N1Cc1cccs1 (configuration not stated)	8	3	99*	/	0	0
C[C@H]1CN([C@@H](C)CO)C(=O)c2cc(NS(=O)(=O)c3cn(C)cn3)ccc2O[C@H]1CN(C)S(C)(=O)=O	/	/	/	0	/	/
CC1(C)OC(C)(C)/C(=C/Nc2ccc(O)cc2)C1=O	12	-4	99*	/	3	1
CN(C)C(=O)[C@H]1[C@H](CO)[C@H]2Cn3c(ccc(C4=CCCC4)c3=O)[C@@H]1N2CCC(F)(F)F	/	/	/	-1	/	/
CN=c1scc(-c2ccccc2F)n1/N=C(\C)c1cccnc1	28	16	94*	2	-8	2
COc1cccc(CNc2ccc3c(c2)nc(C)n3C)c1OC	6	3	99*	-5	4	1
COCc1cn(CC[C@H]2CC[C@@H](NC(=O)c3ccc(F)cc3)[C@@H](CO)O2)nn1	/	/	/	4	/	/
CC(C)NC(=O)N(C)C[C@H]1Oc2ncc(-c3ccc(C(=O)N(C)C)cc3)cc2C(=O)N([C@H](C)CO)C[C@@H]1C	/	/	/	2	/	/
CC1CCCN(CC(O)COC(c2ccccc2)c2ccccc2)C1 (configuration not stated)	2	-11	4	38*	0	1
